Reference: PubChem BioAssay

Biological target: Carbonic anhydrase 2 (Homo sapiens) (UniProt P00918)
Assay: compounds binding carbonic anhydrase 2 – biochemical, small-molecule microarray, Alexa647-labelled CAII, profiling panel (AID 1122)
Details: CAII-A647 binding fluorescence, higher = more signal

Row | SMILES | composite z-score
1 | CC1CC/C=C\[C@H]2OC34C=CCN(C(C)(C)C)C(=O)[C@H]3N(CCCCCCO)C(=O)[C@@H]4C2C(=O)O1 (stereo not given in full) | 0.932
2 | C[C@@]1([C@@H](NC(=O)c2ccccc2)c2ccc(-c3ccccc3)cc2)C[C@H]1C1CCCCC1 | -0.137
3 | COCCCNC(=O)[C@@]1(Cc2ccccc2N=[N+]=[N-])N=C(c2ccc(OCCCO)cc2)O[C@H]1c1ccccc1N=[N+]=[N-] | 0.58
4 | CCN(CC)c1ccc(N2CC=CC34O[C@@H]5/C=C\CCCOC(=O)C5[C@H]3C(=O)N(CCO)[C@@H]4C2=O)cc1 (stereo not given in full) | 0.78
5 | CC(C)(C)OC(=O)CC[C@]12N=C(c3ccc(OCCCO)cc3)O[C@H]1c1ccccc1N(CCS(=O)(=O)c1ccccc1)C2=O | 0.422
6 | CN1C(=O)C2C=CC(C(O)c3cccs3)N(Nc3ccccc3)C2C1=O (stereo not given) | 0.831
7 | O=C1O[C@H](c2ccccc2)[C@H](c2ccccc2)N2[C@H]1[C@@H](C(=O)O)[C@]1(C(=O)Nc3ccc(C#CC4=CCCCC4)cc31)[C@H]2c1ccccc1OCCO | 0.602
8 | COc1cc(OC)c(C(O)C2C=CC3C(=O)NC(=O)C3N2Nc2ccc(Cl)cc2Cl)cc1Br (stereo not given) | 0.615
9 | C=CC[C@]1(C(=O)NCCCOC)N=C(c2ccc(OCCCO)cc2)O[C@H]1c1ccccc1N=[N+]=[N-] | 0.726
10 | Cc1ccc(S[C@]2(C(=O)NCCN3CCOCC3)CC(=O)N(Cc3ccccc3Cl)[C@@H]2c2ccc(CO)cc2)cc1 | 0.686
11 | Cc1ccc(S[C@]2(C(=O)NCC(C)C)CC(=O)N(Cc3cc(C(F)(F)F)cc(C(F)(F)F)c3)[C@@H]2c2ccc(CO)cc2I)cc1 | 0.89
12 | CC(C)[C@@H](CO)NC(=O)[C@H]1[C@@H](c2ccccc2)N(c2ccccc2)O[C@@H]1C | 0.459
13 | C=CCOC(=O)[C@@H]1[C@H]2C(=O)O[C@H](c3ccccc3)[C@H](c3ccccc3)N2[C@H](c2ccc(OCCOC(=O)[C@@H]3C[C@@H]4C(=O)N[C@@H](CCCCN(C)C)C(=O)N4[C@@H]3c3ccc(O)cc3)cc2)[C@@]12C(=O)Nc1ccc(I)cc12 | 0.275
14 | COCCOC(=O)N1C(=O)[C@@]2(c3cc(C#CC4=CCCCC4)ccc31)[C@H](C(=O)Nc1nc3ccccc3s1)[C@H]1C(=O)O[C@H](c3ccccc3)[C@H](c3ccccc3)N1[C@@H]2c1ccccc1OCCO | 0.188
15 | CC(C)N1C(=O)[C@@]2(Cc3ccccc31)c1ccccc1C(=O)N(C1CCCCC1)[C@H]2c1ccc(CO)cc1 | 0.156
16 | O=C1O[C@H](c2ccccc2)[C@H](c2ccccc2)N2[C@H]1[C@@H](C(=O)O)[C@]1(C(=O)Nc3ccc(C#CCCO)cc31)[C@H]2c1ccc(O)cc1 | 0.501
17 | C=CC[C@@]1(C(=O)NCc2ccccc2)N=C(c2ccc(OCCCO)cc2)O[C@@H]1c1ccccc1N=[N+]=[N-] | 0.712
18 | COc1ccc(CCN2C(=O)[C@@]3(c4ccc([N+](=O)[O-])cc4)CC(=O)N(C4CCCCC4)[C@@H]3c3ccc(CO)cc32)cc1 | 0.257

Row | SMILES | composite z-score
19 | C=CCOC(=O)[C@@H]1[C@H]2C(=O)O[C@H](c3ccccc3)[C@H](c3ccccc3)N2[C@H](c2ccc(OCCOC(=O)[C@@H]3C[C@@H]4C(=O)N[C@@H](CCCC[N+](C)(C)C)C(=O)N4[C@@H]3c3cccc(OCCO)c3)cc2)[C@@]12C(=O)Nc1ccc(I)cc12 | 0.46
20 | O=C1[C@H]2C=C(Br)[C@H](C[C@@H]2OCCCCO)[C@@]12CO2 | -0.191
21 | O=C(NCc1ccccc1)[C@@]1(Cc2ccccc2)N=C(c2ccc(OCCCO)cc2)O[C@H]1c1ccccc1 | 0.617
22 | CCc1oc(CC[C@@H](CO)NC(=O)NCCn2cc(C3(O)CCCCC3)nn2)c(C(=O)OC)c1C(=O)OC | -0.0227
23 | C=C(/C(=C/C[C@@H](OC(C)=O)c1ccc(OCCO)cc1)c1cnc2ccccc2c1)C(C)C | 0.425
24 | COC(=O)[C@@]1(Cc2ccc(F)cc2)[C@H]2c3cc(C(=O)N(C)C)n(Cc4ccc(S(C)(=O)=O)cc4)c3C[C@H]2CN1C(=O)c1ccccc1 | 0.747
25 | O=C(NCc1ccc(F)cc1)[C@H]1C[C@H]2C(=O)N[C@@H](Cc3ccccc3)C(=O)N2[C@H]1c1ccc(O)cc1 | 0.606
26 | C=CC[C@@]1(C(=O)N(C)C)N=C(c2ccc(OCCCO)cc2)O[C@@H]1c1ccccc1N=[N+]=[N-] | 0.588
27 | C=C(COC)/C(=C/C[C@@H](OC(C)=O)c1ccc(OCCO)cc1)c1cc(C(=O)OC)ccc1OC | 0.591
28 | Cc1ccc(C(C)CC(O)C2C=CC3C(=O)N(C)C(=O)C3N2NC(=O)OC(C)(C)C)o1 (stereo not given) | 0.642
29 | CC(C)C[C@@H]1NC(=O)[C@H]2C[C@@H](C(=O)NCCCCCCN(C)C)[C@@H](c3ccc(O)cc3)N2C1=O | 0.479
30 | CN(C)CCCCCCNC(=O)[C@@H]1C[C@@H]2C(=O)N[C@@H](CCCCN)C(=O)N2[C@@H]1c1cccc(OCCO)c1 | 0.92
31 | [N-]=[N+]=NCc1ccccc1[C@H]1OC(c2ccc(OCCCO)cc2)=N[C@@]1(Cc1ccccc1)C(=O)NCc1ccccc1 | 0.448
32 | CCOC(=O)C[C@H]1[C@H](OC(=O)c2cc3ccccc3oc2=O)[C@@H](NC(=O)C2CCCCC2)c2cc(OCCCO)ccc2N1C(=O)c1ccccc1 | 0.274
33 | [N-]=[N+]=NCc1ccccc1C[C@]1(C(=O)NCC(O)CO)N=C(c2ccc(OCCCO)cc2)O[C@H]1c1ccccc1 (stereo not given in full) | 0.698
34 | CO[C@H]1O[C@H](CO)[C@@H](OC(=O)Nc2ccc(Br)cc2)[C@H](OC(=O)c2cc3ccccc3[nH]2)[C@H]1OC(=O)c1cc2ccccc2[nH]1 | 0.386
35 | CC(CO)N1C(=O)[C@@H]2C3C(=O)OCCC/C=C\[C@H]3OC23C=CCN(c2ccc4ccccc4c2)C(=O)[C@@H]13 (stereo not given in full) | 0.0684
